Consider 17 compounds from ChEMBL document CHEMBL1961873, “Compounds: GSK PKIS; Assays: Nanosyn kinase panel” (2012).

For assay [1], the target named is Platelet-derived growth factor receptor beta (Homo sapiens) (UniProt P09619). The note with it: at 1 µM.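 Note: each value is a mean percent inhibition.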
The target of assay [2] is Tyrosine-protein kinase FRK (Homo sapiens) (UniProt P42685). The note with it: at 0.1 µM.
The target is the same in assay [3]. To be noted: at 1 µM.
Assay [4] concerns the target Protein-tyrosine kinase 2-beta (Homo sapiens) (UniProt Q14289). The note with it: at 0.1 µM.
For assay [5] the target is unchanged. The note with it: at 1 µM.
Assay [6] deals with Proto-oncogene tyrosine-protein kinase receptor Ret (Homo sapiens) (UniProt P07949). The note with it: at 0.1 µM.
Proto-oncogene tyrosine-protein kinase receptor Ret (Homo sapiens), sequence (P07949 whole entry): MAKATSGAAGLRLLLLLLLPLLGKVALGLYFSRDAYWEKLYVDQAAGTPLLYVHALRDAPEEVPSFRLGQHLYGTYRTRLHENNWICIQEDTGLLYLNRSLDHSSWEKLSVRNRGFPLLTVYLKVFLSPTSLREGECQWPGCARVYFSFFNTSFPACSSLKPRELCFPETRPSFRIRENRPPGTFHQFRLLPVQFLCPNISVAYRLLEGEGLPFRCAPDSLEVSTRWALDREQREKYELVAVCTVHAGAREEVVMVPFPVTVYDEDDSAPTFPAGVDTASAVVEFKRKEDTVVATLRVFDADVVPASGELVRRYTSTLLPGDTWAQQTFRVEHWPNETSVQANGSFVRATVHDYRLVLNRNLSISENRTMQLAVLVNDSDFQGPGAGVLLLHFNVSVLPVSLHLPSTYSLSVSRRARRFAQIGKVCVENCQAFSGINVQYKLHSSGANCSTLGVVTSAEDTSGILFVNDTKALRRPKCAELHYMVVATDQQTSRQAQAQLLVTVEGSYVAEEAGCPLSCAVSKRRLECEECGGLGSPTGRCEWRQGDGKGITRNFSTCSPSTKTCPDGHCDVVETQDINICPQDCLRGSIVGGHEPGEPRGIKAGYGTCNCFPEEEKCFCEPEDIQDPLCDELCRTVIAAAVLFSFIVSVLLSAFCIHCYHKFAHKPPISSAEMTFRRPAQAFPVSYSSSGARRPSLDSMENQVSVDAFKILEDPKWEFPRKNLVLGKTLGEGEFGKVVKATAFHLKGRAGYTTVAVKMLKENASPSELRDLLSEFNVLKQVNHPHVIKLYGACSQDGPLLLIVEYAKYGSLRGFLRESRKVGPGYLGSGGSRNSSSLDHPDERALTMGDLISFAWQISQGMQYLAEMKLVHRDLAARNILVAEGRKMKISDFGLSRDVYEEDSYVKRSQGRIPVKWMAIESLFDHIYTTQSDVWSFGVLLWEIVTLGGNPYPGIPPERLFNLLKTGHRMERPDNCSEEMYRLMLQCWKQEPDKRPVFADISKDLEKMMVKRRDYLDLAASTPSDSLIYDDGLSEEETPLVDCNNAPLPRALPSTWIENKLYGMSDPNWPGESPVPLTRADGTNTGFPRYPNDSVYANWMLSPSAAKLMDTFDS
Assay [7] has the same target. To be noted: at 1 µM.
Assay [8] concerns Proto-oncogene tyrosine-protein kinase receptor Ret (Homo sapiens), P07949 [V804L]. To be noted: at 0.1 µM.
Proto-oncogene tyrosine-protein kinase receptor Ret (Homo sapiens), P07949 [V804L], sequence (P07949 whole entry V804L): as the sequence (P07949 whole entry) above, with V804L counted along it
Assay [9] shares this test system. To be noted: at 1 µM.
The subject of assay [10] is Proto-oncogene tyrosine-protein kinase receptor Ret (Homo sapiens), P07949 [Y791F]. To be noted: at 0.1 µM.

As usually defined, the inhibition is the change of the read-out against control, counted positive when it falls.

Proto-oncogene tyrosine-protein kinase receptor Ret (Homo sapiens), P07949 [Y791F], sequence (P07949 whole entry Y791F): as the sequence (P07949 whole entry) above, with Y791F counted along it
Protein-tyrosine kinase 2-beta (Homo sapiens), sequence (Q14289 whole entry, looked up): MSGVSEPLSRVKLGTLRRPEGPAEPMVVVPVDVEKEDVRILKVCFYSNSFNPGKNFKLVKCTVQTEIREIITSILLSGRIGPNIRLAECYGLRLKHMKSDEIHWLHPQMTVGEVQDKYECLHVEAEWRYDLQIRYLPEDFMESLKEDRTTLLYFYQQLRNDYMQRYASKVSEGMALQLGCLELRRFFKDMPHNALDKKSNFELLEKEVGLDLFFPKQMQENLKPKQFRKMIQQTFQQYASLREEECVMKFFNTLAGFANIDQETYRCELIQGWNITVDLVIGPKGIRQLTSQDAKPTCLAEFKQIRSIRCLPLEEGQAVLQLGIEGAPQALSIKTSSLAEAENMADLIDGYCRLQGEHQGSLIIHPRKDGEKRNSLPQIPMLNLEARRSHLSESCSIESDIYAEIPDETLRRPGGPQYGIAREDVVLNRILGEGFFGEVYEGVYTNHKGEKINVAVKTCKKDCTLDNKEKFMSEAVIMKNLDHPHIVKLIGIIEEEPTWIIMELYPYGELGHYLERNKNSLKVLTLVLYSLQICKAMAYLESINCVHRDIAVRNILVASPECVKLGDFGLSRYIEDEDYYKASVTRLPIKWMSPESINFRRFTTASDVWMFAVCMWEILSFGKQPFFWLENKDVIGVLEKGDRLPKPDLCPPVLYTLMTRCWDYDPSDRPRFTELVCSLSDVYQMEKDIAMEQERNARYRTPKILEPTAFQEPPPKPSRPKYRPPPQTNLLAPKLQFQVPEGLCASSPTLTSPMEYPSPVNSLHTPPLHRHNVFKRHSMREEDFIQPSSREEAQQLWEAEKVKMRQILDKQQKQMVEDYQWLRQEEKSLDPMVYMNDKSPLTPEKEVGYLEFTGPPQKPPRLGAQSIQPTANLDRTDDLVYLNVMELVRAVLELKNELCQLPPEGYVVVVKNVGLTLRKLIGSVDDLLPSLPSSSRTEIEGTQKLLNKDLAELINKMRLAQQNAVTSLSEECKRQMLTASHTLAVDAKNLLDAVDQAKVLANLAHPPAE
Tyrosine-protein kinase FRK (Homo sapiens), sequence (P42685 whole entry): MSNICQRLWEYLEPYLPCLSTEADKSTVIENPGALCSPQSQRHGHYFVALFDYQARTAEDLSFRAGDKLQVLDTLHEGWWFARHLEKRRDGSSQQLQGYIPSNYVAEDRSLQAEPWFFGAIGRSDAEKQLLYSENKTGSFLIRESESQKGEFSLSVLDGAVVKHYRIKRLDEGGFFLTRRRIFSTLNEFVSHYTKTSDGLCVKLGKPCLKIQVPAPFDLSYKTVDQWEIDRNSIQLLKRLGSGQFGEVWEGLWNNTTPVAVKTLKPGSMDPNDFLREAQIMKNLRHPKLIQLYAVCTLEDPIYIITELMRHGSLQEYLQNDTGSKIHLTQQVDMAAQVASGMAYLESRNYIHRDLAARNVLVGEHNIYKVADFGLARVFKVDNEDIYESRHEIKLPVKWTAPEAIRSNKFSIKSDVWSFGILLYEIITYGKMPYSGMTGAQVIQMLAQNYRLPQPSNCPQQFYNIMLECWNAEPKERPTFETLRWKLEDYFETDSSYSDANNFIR
Platelet-derived growth factor receptor beta (Homo sapiens), sequence (P09619 whole entry): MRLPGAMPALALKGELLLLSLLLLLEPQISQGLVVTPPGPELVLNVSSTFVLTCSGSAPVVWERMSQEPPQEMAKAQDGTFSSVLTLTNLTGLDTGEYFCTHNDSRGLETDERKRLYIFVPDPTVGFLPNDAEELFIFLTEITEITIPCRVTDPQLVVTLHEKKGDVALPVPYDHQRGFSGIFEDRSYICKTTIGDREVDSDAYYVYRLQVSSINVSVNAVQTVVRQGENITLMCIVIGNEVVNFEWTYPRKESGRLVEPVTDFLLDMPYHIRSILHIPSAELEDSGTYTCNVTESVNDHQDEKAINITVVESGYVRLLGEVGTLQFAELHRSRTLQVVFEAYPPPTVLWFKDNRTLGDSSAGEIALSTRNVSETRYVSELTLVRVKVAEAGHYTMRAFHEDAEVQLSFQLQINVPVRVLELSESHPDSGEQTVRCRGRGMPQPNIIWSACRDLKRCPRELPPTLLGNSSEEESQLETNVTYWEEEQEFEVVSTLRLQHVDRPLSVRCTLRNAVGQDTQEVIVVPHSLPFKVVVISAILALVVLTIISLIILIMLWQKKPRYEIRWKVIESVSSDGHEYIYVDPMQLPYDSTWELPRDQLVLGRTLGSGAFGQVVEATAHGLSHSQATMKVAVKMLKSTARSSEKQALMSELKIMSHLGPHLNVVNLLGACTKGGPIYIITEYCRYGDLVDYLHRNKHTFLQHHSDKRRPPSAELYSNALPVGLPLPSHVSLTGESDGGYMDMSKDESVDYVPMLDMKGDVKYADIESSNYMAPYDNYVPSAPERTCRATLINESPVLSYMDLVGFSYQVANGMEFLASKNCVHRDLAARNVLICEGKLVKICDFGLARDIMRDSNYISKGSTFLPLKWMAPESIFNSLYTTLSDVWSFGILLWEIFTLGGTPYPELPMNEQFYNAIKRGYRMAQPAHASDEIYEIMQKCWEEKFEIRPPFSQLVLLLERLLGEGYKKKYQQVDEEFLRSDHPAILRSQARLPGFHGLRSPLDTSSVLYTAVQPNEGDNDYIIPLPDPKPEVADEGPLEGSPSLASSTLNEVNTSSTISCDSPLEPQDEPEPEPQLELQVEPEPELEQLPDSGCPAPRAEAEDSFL

Consider `Cc1nnc(-c2ccc(C)c(-c3ccc(C(=O)NCc4ccc(Cl)cc4)cc3)c2)o1`, for which the inhibition amounted to 3.27% in [1]; 1.52% in assay [2]; 2.43% in assay [3]; 6.59% in [4]; 10.6% in assay [5]; 8.83% in assay [6]. For the same compound, the inhibition in [7] stood at 2.3%; in assay [8], 2.03%; in assay [9], 2.91%; in assay [10], 1.1%.
As for `COc1ccc(C2=C(N3CCc4ccccc43)C(=O)NC2=O)cc1`, the inhibition turned out to be 12.1% in assay [1]; 2.66% in assay [2]; 0.27% in assay [3]; 11.7% in assay [4]; 16% in assay [5]; 9.66% in assay [6]. The inhibition in [7] is 6.15%; in assay [8] it was 5.21%; in [9], 7.12%; in assay [10] it was 6.21%.
As for `COC(=O)Nc1nc2ccc(Sc3ccc(NC(=O)Nc4cc(C(F)(F)F)ccc4F)cc3)cc2[nH]1`, the inhibition in assay [1] is 16.5%; in [2] it was 0.1%; in assay [3], 0.7%; in assay [4], 2.56%; in [5], 0.15%; in assay [6], 24.7%. For the same compound, the inhibition amounted to 74.1% in assay [7], 9.72% in assay [8], 58% in assay [9] and 23% in assay [10].
`Clc1ccc(CNc2nccc(-c3cnn4ncccc34)n2)cc1`: the inhibition in [1] is 13.8%; in [2], 0.01%; in assay [3] it was 1.32%; in assay [4] it was -4.51%; in [5], 2.8%; in assay [6] it was 0.88%. Also, the inhibition in assay [7] is 5.75%; in assay [8], -0.76%; in assay [9], 5.56%; in [10], -0.42%.
Turning to `NS(=O)(=O)c1ccc(N/N=C2\C(=O)Nc3ccc(C(=O)NCCCn4ccnc4)cc32)cc1`, the inhibition in assay [1] was determined as 68.9%; in assay [2], 2.01%; in assay [3], 2.76%; in [4], 14.3%; in assay [5] it was 20.9%; in assay [6], 12.5%. Moreover, the inhibition was 51.9% in assay [7], 38.7% in assay [8], 76.2% in assay [9] and 14.2% in assay [10].
With `C#Cc1cccc(Nc2ncnc3ccc(OCCCCNCCS(C)(=O)=O)cc23)c1`, the inhibition in [1] worked out at 20.5%; in assay [2], 5.22%; in [3], 4.16%; in assay [4] it was 12.1%; in [5] it was 10.3%; in assay [6] it was 14.3%. The inhibition in assay [7] worked out at 18.9%; in [8], 4.06%; in assay [9] it was 11.9%; in assay [10], 17.9%.
For `COc1cc(Nc2ncc(-c3ccccc3)o2)cc(OC)c1OC`, the inhibition is 74.2% in [1]; 0.5% in assay [2]; 4.26% in assay [3]; -6.53% in assay [4]; 5.39% in assay [5]; 2.33% in assay [6]. For the same compound, the inhibition is 15.5% in assay [7], 1% in assay [8], 16.2% in assay [9] and 0.66% in assay [10].
Turning to `c1ccc(Oc2ccc(Nc3ncc(-c4ccccc4)o3)cc2)cc1`, the inhibition in assay [1] was 10.3%; in assay [2], -0.25%; in [3] it was 1.21%; in [4] it was 6.6%; in assay [5], 8.05%; in [6] it was 5.96%. The inhibition turned out to be 3.49% in [7], 4.18% in assay [8], 6.54% in [9] and 5.06% in assay [10].
As to `CCC(=O)Nc1ccc(C)c(-c2ccc(C(=O)NCC3CC3)cc2)c1`, the inhibition was 0.71% in assay [1]; 2.5% in [2]; 2.55% in [3]; 11.8% in assay [4]; 6.44% in assay [5]; 7.45% in assay [6]. Moreover, the inhibition came out at 6.85% in assay [7], 1.64% in assay [8], 2.22% in [9] and 4.76% in assay [10].
As to `CNC(=O)c1cncc(/C=C/c2c(C)cccc2C)c1`, the inhibition in assay [1] was 26.2%; in assay [2], 1.71%; in [3], 17.3%; in assay [4] it was -2.5%; in [5], -2.35%; in assay [6], 4.57%. Besides, the inhibition in assay [7] is 7.32%; in assay [8], -0.1%; in assay [9], 6.46%; in assay [10], 1.16%.
Regarding `N#Cc1ccc(Oc2nccc(-c3c(-c4ccc(F)cc4)ncn3C3CCNCC3)n2)cc1`, the inhibition was 5.37% in assay [1]; 2.75% in [2]; 4.03% in assay [3]; 6.64% in assay [4]; 13.4% in assay [5]; 6.33% in assay [6]. For the same compound, the inhibition in assay [7] was 4.32%; in assay [8], 3.48%; in assay [9] it was 4.02%; in assay [10], 6.66%.
On to `O=C(NCC1CC1)c1ccc(-c2cccc(C(=O)NC3CC3)c2)cc1`, for which the inhibition in assay [1] came out at 8.57%; in assay [2], 1.88%; in assay [3] it was 0.07%; in assay [4], 1.01%; in assay [5] it was 8.49%; in assay [6], 3.9%. In addition, the inhibition was 7.06% in assay [7], 1.77% in assay [8], 7.1% in [9] and 8.82% in assay [10].
Regarding `COc1cccc(/C=N/Nc2ncnc3c2cnn3-c2cccc(OC)c2)c1`, the inhibition in [1] is 11%; in assay [2] it was 2.06%; in [3] it was 3.36%; in assay [4], 1%; in [5] it was 10.2%; in assay [6], 0.27%. In addition, the inhibition in assay [7] turned out to be 6.95%; in assay [8], 0.36%; in assay [9], 1.63%; in assay [10] it was 3.95%.
For `NS(=O)(=O)c1ccc(N/N=C2\C(=O)Nc3ccc(-c4cnco4)cc32)cc1`, the inhibition in assay [1] worked out at 50.4%; in assay [2] it was 1.59%; in assay [3], 1.95%; in assay [4] it was 9.59%; in assay [5], 19.7%; in assay [6], 7.98%. For the same compound, the inhibition in assay [7] stood at 29%; in [8], 15%; in [9], 54%; in assay [10], 8.71%.
With `CCS(=O)(=O)c1ccc(OC)c(Nc2ncc(-c3cccc(-c4ccccc4F)c3)o2)c1`, the inhibition in [1] was 63.6%; in [2], 0.61%; in assay [3] it was 11.7%; in assay [4], 7.79%; in assay [5], 0.8%; in assay [6], 15.4%. Also, the inhibition was found to be 54.4% in assay [7], 3.52% in assay [8], 9.78% in assay [9] and 10.1% in assay [10].
With `c1ccc(-c2n[nH]cc2-c2ccnc(-c3ccc(OCCN4CCOCC4)cc3)c2)nc1`, the inhibition in assay [1] was 52.2%; in [2] it was 2.08%; in assay [3], 0.63%; in assay [4], -9.86%; in [5] it was 0.28%; in assay [6] it was 8.77%. Moreover, the inhibition was determined as 11.1% in [7], 6.56% in assay [8], 4.32% in assay [9] and 10% in [10].
For the compound `COc1cc(N2CCN(C(C)C)CC2)ccc1Nc1nc(Nc2ccc(F)cc2C(=O)NC[C@@H](O)CO)c2cc[nH]c2n1`, the inhibition in [1] worked out at 5.07%; in [2] it was 2.85%; in assay [3], 4.03%; in assay [4] it was 87.3%; in assay [5] it was 96.5%; in [6], 5.61%. The inhibition was determined as 8.19% in [7], 5.31% in assay [8], 18.4% in [9] and 6.02% in assay [10].
